In the library only some 2.2% were active in any assay of this set; here they are far more common.
EWS-Fli inh: EWS/Fli-driven NR0B1 reporter inhibitors, primary screen, A673 cells, NR0B1 luciferase, luminescence, MLPCN library; inhibition, % at 12.6 µM; 0.67% of 350,000 active; AID 651661, 2012; viability-normalised;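 active means mean inhibition of at least 50% after viability correction, with every replicate also passing that limit; inconclusive means mean reaches 50% but only one of two replicates passes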;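 further: firefly luciferase signal divided by Alamar Blue viability fluorescence both relative to DMSO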
LMP1 NFkB inh: EBV LMP1-driven NF-kappaB luciferase reporter inhibitors, primary screen, cell-based, luminescence, single point | inhibition, % at 12.5 µM | 0.69% of 350,000 active | LMP1-induced NF-kappaB luciferase reporter cells | AID 504558, 2011; in the data active means inhibition above about 41%; inconclusive means no clear call, values can overlap the other calls
PAX8 reporter: inhibitors of PAX8-driven TPO luciferase reporter, primary screen, RMG-I cells, single concentration. inhibition, % at 12.6 µM. 1.2% of 360,000 active. SteadyGlo, 24 h;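 active means mean replicate inhibition at least 60% with every replicate also reaching 60%; inconclusive means only one of the two criteria is met; inactive means mean below 60% and not all replicates reaching 60%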;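 further: luciferase light reporting Pax8 driven TPO promoter activity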
TRPM1 prom inh: inhibitors of MITF-dependent TRPM1 promoter reporter, primary screen, cell-based, SK-MEL-5, single point, luciferase; 0.83% of 330,000 active; inhibition, % at 12.5 µM; SK-MEL-5 TRPM1 promoter luciferase, 24 h;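 active means mean inhibition across replicates of 60% or more, whatever share of single replicates reaches that level; inconclusive means some that reach 60%, reason not given; inactive means mean inhibition across replicates below 60%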
Shn3 3UTR inh: reduction of Shn3 3'UTR firefly luciferase signal, primary screen, Schnurri-3 inhibitor project, cell-based, Clone20 osteoblasts, set 2; 0.52% of 360,000 active; Clone20 osteoblast Shn3 3'UTR firefly luciferase, 24 h; inhibition, % at 12.5 µM;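 active means mean inhibition of at least 75% with every replicate also reaching 75%; inconclusive means mean inhibition at least 75% but some replicate below; inactive means mean inhibition below 75%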
LGR2 inh: inhibitors of bursicon-induced LGR2 CRE-luciferase signal, primary screen, cell-based, HEK293, CRE-luciferase reporter, bursicon stimulation | Drosophila bursicon receptor LGR2 (rickets) | bursicon-stimulated, 4 h | inhibition, % at 9.99 µM | 0.35% of 380,000 active | AID 720647, 2013;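 active means drop in luminescence signal, shown as inhibition above about 50% in the replicate tests, limit read from the data, passing the limit was not always enough; inconclusive means probably only some replicates passing the limit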;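 further: agonist challenge used bursicon conditioned medium at about half maximal strength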
A number is an active result; i = inactive; ? = inconclusive; nt = no result given.

SMILES	EWS-Fli inh	LMP1 NFkB inh	PAX8 reporter	TRPM1 prom inh	Shn3 3UTR inh	LGR2 inh
CCCC#Cc1ccc2c(c1)[C@@H]1[C@@H](CCN1S(=O)(=O)c1cccc(F)c1)[C@@H](CO)N2C	i	nt	67	nt	nt	i
COc1ccc(/C=N/Nc2nnc(-c3ncc[nH]3)c3ccccc23)cc1	nt	i	nt	i	i	nt
O=C(C[C@@H]1C[C@@H]2c3cc(NS(=O)(=O)c4ccc(F)cc4)ccc3O[C@@H]2[C@H](CO)O1)NCc1ccc(-c2ccccc2)cc1	i	nt	68	nt	nt	i
COc1ccc(NC(=O)Nc2ccc3c(c2)C(=O)N([C@@H](C)CO)C[C@H](C)[C@@H](CN(C)Cc2ccc(C(F)(F)F)cc2)OCCCC[C@@H](C)O3)cc1	i	nt	69	nt	nt	i
O=C(/C=C/c1cccnc1)/C=C/c1cccnc1	73	i	92	96	94	i
COc1ccc2c3c(n(C)c2c1)[C@H](CO)N(S(=O)(=O)c1ccccc1)CC31CCN(C)CC1	i	nt	nt	nt	nt	i
N=c1n(CC(=O)c2ccc(Br)s2)c2ccccc2n1Cc1ccccc1	60	i	i	90	i	i
C[C@@H]1CCCCO[C@@H](CN(C)Cc2ccc(C(F)(F)F)cc2)[C@H](C)CN([C@@H](C)CO)C(=O)c2cc(NC(=O)Cc3ccccc3)ccc2O1	i	nt	81.1	nt	nt	i
Cc1ccc(C)c(N2C(=O)CC(Cc3ccccc3)C2=O)c1 (stereo unspecified)	i	75	i	i	i	i
CCNC(=O)C[C@@H]1CC[C@H]2[C@H](COc3ccc(NC(=O)c4cc(C)on4)cc3C(=O)N2C)O1	i	nt	i	nt	nt	i
NC(=S)N/N=C\c1c2ccccc2cc2ccccc12	i	i	i	i	i	i
CCCc1cn(CC[C@H]2CC[C@@H](NC(=O)Nc3ccccc3F)[C@H](CO)O2)nn1	i	nt	i	nt	nt	i
CCC(=O)Nc1ccc2c(c1)C(=O)N(C)C[C@H](OC)[C@H](C)CN(C(=O)CN(C)C)[C@H](C)CO2	i	nt	nt	nt	nt	i
Nc1ncn([C@H]2C[C@H](O)[C@@H](CO)O2)c(=O)n1	i	i	107	i	i	i
COc1cccc(N2CCN(Cc3nnnn3C3CCCCC3)CC2)c1	i	i	i	i	i	i
CC(C)Oc1ccc(C(=O)Nc2nnc(SCC(=O)N3CCOCC3)s2)cc1	59.7	70.0	70.4	i	i	74.1
O=C(Cc1ccccn1)N1CC(=O)N2[C@@H](CO)[C@@H](c3ccc(C#CC4CCCC4)cc3)[C@@H]2C1	i	nt	i	nt	nt	i
O=C(NCC[C@@H]1CC[C@H](NS(=O)(=O)c2ccccc2)[C@H](CO)O1)c1ccc2c(c1)OCO2	i	nt	i	nt	nt	i
C[C@@H]1CN([C@@H](C)CO)C(=O)c2cccc(NC(=O)C3CC3)c2O[C@@H]1CN(C)S(=O)(=O)c1cn(C)cn1	i	nt	i	nt	nt	i
COc1ccc(CN(C)C[C@H]2OCCCC[C@@H](C)Oc3ccc(NC(=O)Nc4ccccc4)cc3C(=O)N([C@@H](C)CO)C[C@@H]2C)cc1	i	nt	i	nt	nt	i
C[C@@H]1CN([C@@H](C)CO)C(=O)c2cc(NC(=O)Nc3ccc(C(F)(F)F)cc3)ccc2O[C@@H](C)CCCCO[C@H]1CN(C)Cc1ccc(C(F)(F)F)cc1	i	nt	?	nt	nt	i
C[C@H]1CN([C@@H](C)CO)C(=O)Cc2cc(NC(=O)Nc3ccc(C(F)(F)F)cc3)ccc2O[C@H]1CN(C)C(=O)NC1CCCCC1	i	nt	78.2	nt	nt	nt
C[C@H]1CCCCO[C@@H](CN(C)C(=O)Nc2ccc(C(F)(F)F)cc2)[C@@H](C)CN([C@@H](C)CO)C(=O)c2cc(NC(=O)CCC(F)(F)F)ccc2O1	i	nt	i	nt	nt	?
CCN1C(=O)CCN(C2CCCC2)c2nc(Nc3ccc(C(=O)NC4CCN(C)CC4)cc3OC)ncc21	62	i	i	76	i	i
CN1C(=O)c2cc(NC(=O)Nc3cccc(Cl)c3)ccc2OC[C@H]2O[C@@H](CC(=O)NCCc3ccncc3)CC[C@@H]21	i	nt	i	nt	nt	i
SMILES	EWS-Fli inh	LMP1 NFkB inh	PAX8 reporter	TRPM1 prom inh	Shn3 3UTR inh	LGR2 inh
COc1ccc(NC(=O)c2nc(C)c(C3(C)CC(c4cccnc4)=NO3)s2)cc1 (stereo unspecified)	68	i	i	i	i	i
CCOc1ncccc1C(=O)N1CCN(c2cccc(C)c2C)CC1	?	i	63	i	i	i
Nc1cc(N)nc(SCC(=O)c2ccc3c(c2)NC(=O)CO3)n1	i	44.4	i	i	i	i
COc1cc(C2c3cc4c(cc3C3OC(=O)C2C3CO)OCO4)cc(OC)c1OC (stereo unspecified)	i	i	75.7	nt	i	i
CCCN(C)C[C@@H]1Oc2ncc(C#CCOC)cc2C(=O)N([C@H](C)CO)C[C@@H]1C	i	nt	nt	nt	nt	i
O=C(NC1CCCCC1)[C@H]1N[C@H]2c3ccc(-c4cccc(F)c4)c(=O)n3C[C@H]2[C@@H]1CO	i	nt	i	nt	nt	i
C[C@H](CO)N1C[C@H](C)[C@H](CN(C)C(=O)Nc2ccc(C(F)(F)F)cc2)OCCCC[C@H](C)Oc2ccc(NC(=O)CCC(F)(F)F)cc2C1=O	i	nt	i	nt	nt	64.9
Nn1cnnc1SCC(=O)Nc1ccc(C2CCCCC2)cc1	nt	i	nt	i	i	nt
CN1c2ccc(-c3cccc(C#N)c3)cc2[C@H]2[C@H](CCN2S(=O)(=O)c2cccc(F)c2)[C@H]1CO	i	nt	i	nt	nt	i
Cc1nc2ccc(N)cc2c(=O)n1Cc1ccc(Cl)cc1	nt	i	nt	i	i	nt
CCn1c2ccccc2c2cc(NC(=O)c3cc(OC)cc(OC)c3)ccc21	nt	i	96	i	i	i
c1ccc2c(c1)OCCOCCOCCOCCOCCOc1ccccc1OCCOCCOCCO2	i	i	i	i	86	i
O=C(OCc1ccc(Br)cc1)c1cc([N+](=O)[O-])ccc1N1CCOCC1	62.3	i	i	nt	i	i
O=C(NC(=S)N1CCN(c2ccccn2)CC1)c1ccco1	i	54	i	i	i	i
O=C(C[C@H]1C[C@@H]2c3cc(NS(=O)(=O)c4ccc(F)cc4)ccc3O[C@@H]2[C@@H](CO)O1)NCc1ccc(Oc2ccccc2)cc1	i	nt	101	nt	nt	?
COc1ccc2c3c(n(C)c2c1)[C@@H](CO)N(C(C)=O)CC31CN(C(=O)C2CC2)C1	i	nt	nt	nt	nt	i
CCOC(=O)CNC(=O)CSc1nnc(NC(=O)c2ccc3c(c2)OCO3)s1	i	i	i	i	i	i
CC(C)CCn1cnc2c(oc3nc4c(cc32)CCCC4)c1=O	i	i	i	i	i	68
C[C@@H](NC(=O)C[C@H]1C=C[C@@H](NC(=O)C2CCOCC2)[C@H](CO)O1)c1ccccc1	i	nt	i	nt	nt	i
O=C(N/N=C\c1ccc(Cl)s1)c1ccc(Cn2cccn2)o1	i	i	i	i	i	i
CCOc1cccc2sc(NC(=O)CCS(=O)(=O)c3ccccc3)nc12	i	i	87	i	i	i
CC1CCN(CCc2nc3cc(NS(=O)(=O)c4ccc(F)cc4)ccc3n2C)CC1	nt	i	i	i	i	nt
CN(C)CCCn1cnc2c(c1=N)C(c1ccccc1)c1ccc3ccccc3c1O2 (stereo unspecified)	?	i	i	98.8	i	i
CCn1c(SCC(=O)NCc2ccco2)nc2ccccc2c1=O	i	i	i	i	i	i

Screening results deposited in PubChem by Broad Institute.
